# The list is not random: actives were taken first. Their share in the collection is about 5.4%.
# ALR H2O2 inh – inhibitors of human ALR sulfhydryl oxidase, primary screen, biochemical, H2O2 detection, HRP-luminol luminescence, single point | FAD-linked sulfhydryl oxidase ALR (Homo sapiens), P55789 | purified ALR, DTT oxidation | inhibition, % (test concentration not listed) | 3.8% of 290,000 active | AID 485317, 2010;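 active means mean replicate inhibition above about 79%, with every replicate also reaching it, limit read from the data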
# PHOSPHO1 inh – PubChem AID 1565 | Phosphoethanolamine/phosphocholine phosphatase (Homo sapiens), Q8TCT1 | recombinant PHOSPHO1, absorbance phosphatase assay | inhibition, % at 13.3 µM | 1.1% of 290,000 active; in the data active means inhibition above about 60%
# APOBEC3G inh – APOBEC3G DNA deaminase inhibitors, primary screen, biochemical, fluorescence, single-stranded DNA substrate, uHTS; 0.28% of 330,000 active; inhibition, % at 20 µM; AID 493012, 2011; recombinant A3G, ssDNA deamination FAM/TAMRA fluorescence; DNA dC->dU-editing enzyme APOBEC-3G (Homo sapiens), Q9HC16;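 active means inhibition of at least 40% at 20 µM, with no more than 30% in the related APOBEC3A deaminase screen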;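 further: plate controls were DMSO wells with A3G for no effect and wells lacking A3G enzyme for full effect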
# Target sequence (Q9HC16 whole entry, looked up): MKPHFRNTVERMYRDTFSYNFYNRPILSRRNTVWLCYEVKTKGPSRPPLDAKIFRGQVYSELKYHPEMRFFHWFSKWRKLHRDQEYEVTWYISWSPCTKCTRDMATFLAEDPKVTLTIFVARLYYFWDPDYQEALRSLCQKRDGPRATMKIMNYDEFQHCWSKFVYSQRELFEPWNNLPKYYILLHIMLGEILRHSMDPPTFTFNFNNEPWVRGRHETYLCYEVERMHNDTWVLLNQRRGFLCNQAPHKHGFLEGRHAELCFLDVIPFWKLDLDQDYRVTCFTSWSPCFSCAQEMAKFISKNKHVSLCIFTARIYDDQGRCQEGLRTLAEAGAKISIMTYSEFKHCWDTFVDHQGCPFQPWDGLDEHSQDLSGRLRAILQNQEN
# rCAG RNA binder – binders of r(CAG) RNA repeats, primary screen, biochemical, fluorescence. 1.3% of 370,000 active. r(CAG) RNA repeat, TO-PRO-1 dye displacement fluorescence. inhibition, % at 3 µM;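 active means inhibition above the plate cutoff, the mean of all test compounds on that plate plus 3 SD, cut at about 35% in these data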;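 further: 0% = DMSO alone and 100% = 100 µM mitoxantrone as full dye displacement; higher means more dye released from RNA so lower well fluorescence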
# A3A deaminase – APOBEC3A ssDNA deaminase inhibitors, primary screen, selectivity assay for APOBEC3G inhibitor project, biochemical, FAM/TAMRA oligo cleavage fluorescence; DNA dC->dU-editing enzyme APOBEC-3A (Homo sapiens), P31941; 0.41% of 330,000 active; recombinant A3A, FAM/TAMRA ssDNA deamination fluorescence; inhibition, % at 20 µM;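 active means at least 40% inhibition at 20 µM here, with at most 30% in a related deaminase screen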;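 further: plate controls were A3A with DMSO for no effect and wells lacking A3A enzyme for full effect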
# Target sequence (P31941 whole entry, looked up): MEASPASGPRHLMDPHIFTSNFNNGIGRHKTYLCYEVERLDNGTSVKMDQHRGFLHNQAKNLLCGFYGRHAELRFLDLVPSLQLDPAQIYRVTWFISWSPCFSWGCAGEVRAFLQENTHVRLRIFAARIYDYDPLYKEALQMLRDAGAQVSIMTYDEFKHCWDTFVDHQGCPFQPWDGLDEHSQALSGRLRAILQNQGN
# aDG glyco act – activators of alpha-DG glycosylation, primary screen, uHTS, Pro5-aDG cells, AlphaScreen. activation, % at 10 µM. alpha-DG glycosylation AlphaScreen (IIH6); 0% Pro5, 100% B10-LARGE cell signal. 0.22% of 360,000 active;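 active means activation of at least 8% versus controls, or a plate z-score of at least 8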;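 further: Pro5 are CHO cells carrying HIG-tagged alpha-DG that lacks glycosylation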
# * marks the source's active call; other numbers are inactive results; · = no result shown.
SMILES,ALR H2O2 inh,PHOSPHO1 inh,APOBEC3G inh,rCAG RNA binder,A3A deaminase,aDG glyco act
Cc1ccccc1-c1ccc2c(c1)[C@@H]1C[C@H](N(C)C(=O)c3ccco3)[C@H]([C@H](C)O)CN1CC2,·,·,·,4,·,·
Cc1csc(NC(=O)Cn2nc(C)c([N+](=O)[O-])c2C)n1,-1,10,-6,3,0,0
CN(CCc1ccccn1)C(=O)CCC1CCCN(C(=O)c2cscn2)C1 (configuration not stated),2,11,-5,-5,0,0
CSc1ncc(Cl)c(C(=O)Nc2cccnc2)n1,-4,·,-8,0,1,0
C[C@@H]1OCN(C)[C@H]2C[C@H]3c4[nH]c5cccc(-c6cccc(F)c6)c5c4CCN3C(=O)[C@@H]12,·,·,·,3,·,·
S=C(Nc1ccccc1)Nc1ccc(Br)cc1,-3,28,-4,1,-3,1
Cc1ccc(NC2CCCN(C(=O)c3cn4cc(Cl)ccc4n3)C2)cc1C (configuration not stated),99*,21,0,-2,-3,0
O=C(/C=C/c1ccc(Br)cc1)NC(=S)NNC(=O)c1ccco1,99*,29,-4,4,-2,0
CCc1nnc(NC(=O)CSc2ccc(-c3nc4ccccc4[nH]3)cn2)s1,-3,35,-7,9,0,0
CCC(CC)c1nnc(NC(=O)c2c(-c3ccccc3)noc2C)s1,78*,39,-5,3,-1,0
CCCn1c(CCC(=O)O)ccc1-c1ccc(OC)cc1,13,-36,-8,8,-4,0
Nc1ccccc1C#Cc1ccc2[nH]ccc2c1,97*,·,-13,24,-5,0
CC(=O)c1cc(-c2ccc(S(C)(=O)=O)cc2)c(=O)n2c1CCC2,·,·,·,0,·,·
CCCC(=O)C1=C(c2ccccc2)C(C#N)(C#N)C(C#N)=C1N,99*,1,-6,32,0,0
CC(=O)Nc1ccc(NCN2C(=O)C3C4CCC(C4)C3C2=O)cc1 (configuration not stated),85*,19,-5,-13,2,2
O=C(NCCN1CCOCC1)NC1(C(F)(F)F)Oc2ccc(Cl)cc2O1 (configuration not stated),99*,-15,·,-2,·,1
Cc1cc(NC(=O)CN2CCN(c3ccc(O)cc3)CC2)no1,99*,-8,26,5,-4,0
COC(=O)c1cc(-c2ccc(-c3ccccc3)c(F)c2)c(=O)n2c1CCC2,·,·,·,2,·,·
CCn1c2c(n(C(C)=O)c1=O)C=C(C(=O)N1CCCC1)C(C)C(c1ccccc1)=C2 (configuration not stated),·,·,·,1,·,·
O=C(O)c1c[nH]c(=S)n1-c1ccc(F)cc1,26,104*,1,0,-2,0
COC(=O)Cc1ccc(NC(=S)Nc2ccc(N3CCOCC3)cc2)cc1,89*,25,-7,2,7,1
O=C(NNC(=S)Nc1ccccc1)c1ccccc1[N+](=O)[O-],72,-71,-2,3,-4,0
COc1ccccc1/C=C/C=N/n1c(-c2ccco2)n[nH]c1=S,-7,85*,16,12,-5,0
CCCCOCCCNC(=O)C[C@H]1C(=O)N(Cc2ccc(OC)cc2)C2=CCCCC[C@@]21C(=O)OC,·,·,·,-1,·,·
Cc1nc2ccccc2nc1N/N=C/c1ccc(O)cc1,85*,10,-7,1,-4,0
SMILES,ALR H2O2 inh,PHOSPHO1 inh,APOBEC3G inh,rCAG RNA binder,A3A deaminase,aDG glyco act
CC(=O)Nc1ccc(S(=O)(=O)N[C@@H](C)C(=O)N2CCN(c3ccccn3)CC2)cc1,99*,·,-2,0,1,0
O=C(Cn1cnc2sc3c(c2c1=O)CCCC3)NCC(=O)Nc1ccc(F)cc1F,-1,65*,3,-1,3,0
C[C@H]1CNC(=O)c2c(C(=O)N[C@@H](Cc3c[nH]c4ccccc34)C(=O)OC(C)(C)C)ncn21,·,·,·,-1,·,0
Cc1ccc(Nc2c(-c3ccccn3)nc3cc(C)ccn23)cc1,98*,-10,-7,-1,1,0
O=C(c1cccs1)N1C[C@H](O)[C@@H](n2cc(C3CC3)nn2)C[C@@H]1c1ccccc1,·,·,·,1,·,0
COc1ccc(C)cc1NCc1ccc(OC)c(C)c1OC,77*,-29,-8,-4,-4,0
CCOC(=O)c1c(-c2ccccc2)csc1NC(=O)C1CCCO1 (configuration not stated),·,72*,35,1,-2,0
CN(c1ccc(O)cc1)c1nc(-c2cccs2)cs1,98*,-8,-6,4,-3,0
O=C(CCN1CCCCCC1)c1ccccc1,91*,18,-1,-1,2,0
CCOC(=O)C1CCN(C(=O)CS(=O)Cc2nc(-c3ccc(C)cc3)oc2C)CC1 (configuration not stated),100*,11,0,0,-2,0
N/C(=N\O)c1ccc(Oc2ccccc2Cl)c([N+](=O)[O-])c1,98*,-22,5,22,3,0
O=C(CCc1c[nH]c2ccccc12)NCCc1ccc(O)cc1,85*,28,-5,-3,-2,0
CCCCC1=CC2=CC(=O)C(C)(OC(=O)c3cccs3)C(=O)C2=CO1 (configuration not stated),·,·,-4,37*,2,0
C=CCN(C(=O)[C@@H](C1CC1)[C@@H](O)c1ccc(Cl)cc1)c1ccccc1,·,·,·,-1,·,·
COC(=O)c1ccc(Cn2ccc3ccc(-c4ccc5ccn(Cc6ccc(OC)cc6)c5c4)cc32)cc1,·,·,·,23,·,·
Oc1ccc2ccccc2c1CN1CCOCC1,·,74*,-6,-2,-5,0
Cc1c(NS(=O)(=O)c2ccccc2)cc(Cl)c(O)c1C,99*,13,7,2,-1,0
COc1ccc([N+](=O)[O-])cc1NC(=O)COC(C)=O,-31,65*,-7,-2,5,1
Cc1ccccc1CS(=O)(=O)CCC(=O)NCCCN1CCN(c2ccccc2F)CC1,8,-27,-3,3,4,0
Cc1ccccc1NC(=O)CCNS(=O)(=O)c1ccc2c(c1)CCC(=O)N2,-3,62*,-8,-1,-4,0
COC(=O)[C@@H]1C[C@@]2(c3ccccc3)c3ccccc3N(S(=O)(=O)c3ccccc3)[C@H]2N1C(=O)CNC1CCCCC1,·,·,·,6,·,·

# Assay outcomes (PubChem)
